# Experimental data reported in PubChem BioAssay (NCATS).
# Values without a mark were called inactive. Records with an inconclusive call do not appear. Entries that show only a call come without a potency. Activity calls are given as the source filed them. Unless noted, the call rests on the fitted dose curve; in most records, active means well fitted curve in the direction sought with a large enough effect; inconclusive means small, poorly fitted or top-dose-only effect, or another doubt; inactive means no such curve, though single readings can be large; an effect the other way counts as inactive or inconclusive.
# Key:
# [1] = Cell Viability - BJ (AID 421; calls by dose curve;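 further: potency means the concentration at half of the fitted maximal effect; cells exposed to compound for 40 hours at 37 °C before readout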); conditions: BJ fibroblast viability, qHTS
# How it was run: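 Normal human BJ foreskin fibroblasts, 1500/well in complete medium, treated 40 hr at 37 °C. Cellular ATP by CellTiter-Glo luminescence; normalized to DMSO and 100 uM tamoxifen, AC50 from Hill fit.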
# [2] = Cell Viability - Jurkat (AID 426;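 active means dose-dependent loss of cell ATP signal giving a full or clear fitted curve, ranked by lower potency value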; further: potency means the concentration at half of the fitted maximal effect); conditions: qHTS
# How it was run: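 Cytotoxicity was scored as loss of cellular ATP, measured by luciferase-based luminescence, in Jurkat clone E6-1 cells after 40 h compound treatment; tamoxifen and doxorubicin served as positive controls.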
# [3] = Cell Viability - Hek293 (AID 427;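 active means compounds whose dose-response curve shows a full or clear partial loss of cell viability, called from curve shape rather than a numeric limit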;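 further: potency means the concentration at half of the fitted maximal effect; cells exposed to compound for 40 hours at 37 °C before reading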); conditions: qHTS
# How it was run: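 HEK293 cells in complete medium were exposed to compound for 40 hr at 37 °C, then cellular ATP was read by CellTiter-Glo luminescence. Data were normalized to DMSO (basal) and 100 uM tamoxifen (100% inhibition), and AC50 came from Hill fits.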
# [4] = Cell Viability - HepG2 (AID 433; calls by dose curve;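 further: potency means the concentration at half of the fitted maximal effect; potency for ATP loss meaning cytotoxicity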); conditions: qHTS
# How it was run: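 Read-out is luciferase-based quantitation of cellular ATP as a measure of viable HepG2 cells after 40 h treatment at 37 °C. Signal decrease is scaled between DMSO-only and 100 uM tamoxifen controls, with AC50 fitted by the Hill equation.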
# [5] = Cell Viability - MRC5 (AID 434; calls by dose curve;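 further: potency means the concentration at half of the fitted maximal effect; potency reflects cytotoxicity seen as loss of intracellular ATP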); conditions: MRC5 lung fibroblast viability, qHTS
# How it was run: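 AC50 values come from Hill-equation fits of intracellular ATP loss, measured by CellTiter-Glo luminescence. Normal lung fibroblasts (MRC5) had 40 hr compound treatment at 37 C, normalized between DMSO and 100 uM tamoxifen.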
# [6] = Cell Viability - SK-N-SH (AID 435; calls by dose curve;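 further: potency means the concentration at half of the fitted maximal effect; compound exposure lasted 40 h at 37 °C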); conditions: SK-N-SH neuroblastoma cell viability qHTS
# How it was run: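 Luminescent ATP signal served as the viability read-out after 40 hours of compound treatment of human neuroblastoma SK-N-SH cells. Concentration-response data, scaled between DMSO and 100 uM tamoxifen, gave AC50 values by standard Hill modeling.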
# [7] = Cell Viability - HUV-EC-C (AID 542); conditions: HUV-EC-C endothelial cell viability, qHTS; series mostly up to 92.2 µM; further: nearly all actives have a fitted effect of over 35% in size
# How it was run: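 Concentration-dependent ATP loss in HUV-EC-C cells is the measure. Exposure lasts 40 hr at 37 °C; luminescence follows CellTiter-Glo addition, and Hill fits give AC50.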
# [8] = Cellular Toxicity (caspase-3) HepG2 (AID 654); conditions: HepG2 caspase-3 activation, luminescence, 0% = DMSO only, 100% = tamoxifen; series mostly up to 92.2 µM;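 further: cells exposed to compound for 16 hours before reading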
# How it was run: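 Concentration-response AC50 values reflect caspase-3/7 induction in HepG2 cells after 16 hours of compound exposure, quantified by luminescence from liberated aminoluciferin and referenced to 100 uM tamoxifen as full stimulation.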
# [9] = Cellular Toxicity (caspase-3) SK-N-SH (AID 661); conditions: SK-N-SH caspase-3 activation, qHTS; series mostly up to 91.7 µM
# How it was run: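 Apoptosis readout in SK-N-SH neuroblastoma: Caspase-Glo 3/7 luminescence following 16 hr treatment in complete culture medium. Normalization used DMSO and 10 uM staurosporine controls.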
# [10] = Cellular Toxicity (caspase-3) N2a (AID 665); conditions: N2a cells, luminescence, normalized: DMSO 0%, 10 µM staurosporine 100%; series mostly up to 92.2 µM;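 further: compound exposure lasted 16 h at 37 °C before readout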
# How it was run: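 Concentration-response qHTS: compound-induced caspase-3/7 luminescence in N2a cells (16 h, 37 °C), relative to DMSO and 10 uM staurosporine controls; AC50 obtained using the standard Hill equation.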
# [11] = Cellular Toxicity (caspase-3) NIH 3T3 (AID 666); conditions: NIH 3T3 caspase-3 activation, apoptosis/toxicity; series mostly up to 92.2 µM;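 further: caspase signal read after 16 h compound exposure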
# How it was run: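 Activity: caspase-3/7 induction, NIH 3T3 cells, 16 hr treatment at 37°C, luminescent Caspase-Glo detection; AC50 via Hill equation.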
# [12] = Cellular Toxicity (caspase-3) Renal Proximal Tubule (AID 667); conditions: renal proximal tubule cells; series mostly up to 91.7 µM;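 further: cells exposed to compound for 16 hours at 37 °C before detection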
# How it was run: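 AC50 derived by standard Hill fit of concentration-response data, normalized between DMSO basal and 10 uM staurosporine as 100% stimulation. Cells: primary rat kidney proximal tubule, 16 h treatment at 37 °C.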
# [13] = MultiTox-Fluor Cytotoxicity Assay - LYMP1-003 - Dead Cells (AID 961); conditions: LYMP1-003 lymphoblastoid cells, dead-cell protease fluorescence; series mostly up to 92.2 µM; further: nearly all actives have a fitted effect of over 70% in size
# How it was run: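 LYMP1-003 human lymphoblastoid cells (2500/well) exposed to compound 16 h at 37 C in complete medium; dead-cell protease read with bis-AAF-R110 fluorescence (Ex/Em 485/520) after 60 min at room temperature. Normalized to DMSO and 15 uM tetraoctylammonium bromide; AC50 from Hill fit.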
# [14] = Cell Viability - LYMP2-007 (AID 979); conditions: LYMP2-007 lymphoblastoid cell viability; series mostly up to 92.2 µM;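 further: cells exposed to compound for 24 h before reading; nearly all actives have a fitted effect of over 60% in size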; further: potency means the concentration at half of the fitted maximal effect
# How it was run: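 Measured via luciferase-based ATP quantitation: lymphoblastoid cells, 24 hr compound exposure at 37 C, AC50 from Hill fits.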
# [15] = Cell Viability - LYMP1-002 - Assay at 24 hr (AID 993); conditions: LYMP1-002 lymphoblastoid cells viability; series mostly up to 92.2 µM
# How it was run: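 Viability was judged from intracellular ATP using a luciferase read-out, following a 24-hour compound incubation at 37 C of lymphoblastoid cells seeded at 2500 per well. Concentration-response data were fitted to the Hill equation for AC50.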
# [16] = qHTS Assay for Identification of Small Molecule Inducers of Hypoxia Response (AID 2120; active means well fitted curve in the direction sought with a large enough effect in the signal ratio, with a control signal flat, not every such curve was filed as active; the % refers to the signal ratio); conditions: hypoxia response reporter cells, beta-lactamase ratio readout; series mostly up to 104 µM
# How it was run: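 HRE-bla ME-180, 2500 cells/well, 0.5% dialyzed FBS medium; cpd titration, 17 h 37 degrees C; CCF4 2.5 h RT; Ex 405, Em 460/530 ratio -> %Activity, AC50.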
# [17] = molecular target: Peroxisome proliferator-activated receptor alpha (Homo sapiens) (UniProt Q07869); test: qHTS assay for small molecule agonists of the peroxisome proliferator-activated receptor alpha (PPARalpha) signaling pathway (AID 651778); conditions: PathHunter PPARalpha complementation, chemiluminescence, 6 h; stronger effect = higher value
# Peroxisome proliferator-activated receptor alpha (Homo sapiens), sequence (Q07869 whole entry, looked up): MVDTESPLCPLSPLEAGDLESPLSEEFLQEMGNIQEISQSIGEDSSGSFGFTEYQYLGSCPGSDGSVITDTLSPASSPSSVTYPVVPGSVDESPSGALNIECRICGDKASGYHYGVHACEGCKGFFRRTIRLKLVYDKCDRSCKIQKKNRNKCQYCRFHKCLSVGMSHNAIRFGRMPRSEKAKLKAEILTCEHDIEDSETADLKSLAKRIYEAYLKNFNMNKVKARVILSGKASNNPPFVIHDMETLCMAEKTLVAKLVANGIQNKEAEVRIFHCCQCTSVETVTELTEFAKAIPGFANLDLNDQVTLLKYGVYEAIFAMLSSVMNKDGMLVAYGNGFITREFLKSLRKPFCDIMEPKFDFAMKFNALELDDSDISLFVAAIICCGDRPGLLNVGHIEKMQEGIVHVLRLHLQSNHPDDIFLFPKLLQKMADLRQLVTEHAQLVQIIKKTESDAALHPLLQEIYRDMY
# How it was run: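 Chemiluminescence from complemented enzyme reported PPARalpha activation in cells after 6 hr of compound treatment at 37 C. The detection reagent was incubated for 60 min at room temperature, and compounds were scored as agonists.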
# [18] = qHTS assay for small molecule agonists of the antioxidant response element (ARE) signaling pathway measured by Nrf2-dependant transcriptional activity - cell viability counter screen (AID 720653; active means well fitted curve in the direction sought with a large enough effect in the repeat runs; an effect the other way counts as inactive or inconclusive); conditions: ARE-bla HepG2 viability, CellTiter-Glo ATP luminescence, 16 h; stronger effect = lower value
# How it was run: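 Cytotoxicity counter screen: intracellular ATP quantified by CellTiter-Glo luminescence in the same ARE-bla HepG2 plates, after 16 h compound exposure and a 2 h beta-lactamase substrate step.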
# [19] = qHTS assay for cell viability of HEK293 cells (AID 743288); conditions: ATP luminescence (CellTiter-Glo), 18 h, stronger effect = lower value; further: nearly all actives have a fitted effect of over 50% in size
# How it was run: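 Viable-cell counts were inferred from luciferase-based ATP content in HEK293 cells seeded at 2,000/well, pre-incubated ≥5 h, then dosed with DMSO-solubilised compounds for 18 h at 37 C.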
# [20] = qHTS assay for cell viability of the p53RE-bla HCT-116 cell line (AID 743292); conditions: p53RE-bla HCT-116 viability, ATP luminescence, 16 h; series mostly up to 95 µM; further: nearly all actives have a fitted effect of over 55% in size
# How it was run: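 Viability of compound-treated p53RE-bla HCT-116 cells is taken from ATP-dependent luciferase luminescence. Treatment lasts 16 h at 37 C after a 5 h settling period; detection follows 30 min at room temperature.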
Structure (SMILES),Potency [1] [µM],Potency [2],Potency [3] [µM],Potency [4] [µM],Potency [5] [µM],Potency [6] [µM],Potency [7],outcome [8],Potency [9],outcome [10],Potency [11],outcome [12],Potency [13],Potency [14],Potency [15],Potency [16],max response [17] [%],max response [18] [%],max response [19] [%],Potency [20]
Nc1cccc2ccccc12,> 92,33 µM (active),> 92,> 92,> 92,> 92,inactive,inactive,inactive,inactive,inactive,inactive,inactive,39.8 µM (active),inactive,inactive,-2.99,-19.6,-0.157,inactive
O=C(Cl)c1ccccc1F,> 92,> 92 µM,> 92,> 92,> 92,> 92,inactive,inactive,inactive,inactive,inactive,inactive,inactive,inactive,inactive,inactive,-1.25,6.36,-8.76,inactive
CCCCCCCCCCCOC(=O)c1ccccc1C(=O)OCCCCCCCCCCC,> 92,> 92 µM,> 92,> 92,> 92,> 92,inactive,inactive,inactive,inactive,inactive,inactive,inactive,inactive,inactive,inactive,0.22,3.11,3,inactive
Cc1coc2c1CCC(C)C2 (stereo not given),> 92,> 92 µM,> 92,> 92,> 92,> 92,inactive,inactive,inactive,inactive,inactive,inactive,inactive,inactive,inactive,inactive,9.95,-1.7,2.25,inactive
ClCCCCl,> 92,> 92 µM,> 92,> 92,> 92,> 92,inactive,inactive,inactive,inactive,inactive,inactive,inactive,inactive,inactive,inactive,-2.57,1.55,2.44,inactive
C[N+](=O)[O-],> 92,> 92 µM,> 92,> 92,> 92,> 92,inactive,inactive,inactive,inactive,inactive,inactive,inactive,inactive,inactive,inactive,-2.13,-1.82,4.12,inactive
CC1CC(=O)O1 (stereo not given),> 92,> 92 µM,> 92,> 92,> 92,> 92,inactive,inactive,inactive,inactive,inactive,inactive,inactive,inactive,inactive,inactive,-0.51,-3.76,-7.61,inactive
CC(C)OC(=O)Cc1ccccc1,> 92,> 92 µM,> 92,> 92,> 92,> 92,inactive,inactive,inactive,inactive,inactive,inactive,inactive,inactive,inactive,inactive,0.38,-4.02,-4.3,inactive
Nc1ccc(-c2ccccc2)cc1,> 92,> 92 µM,> 92,> 92,> 92,> 92,inactive,inactive,inactive,inactive,inactive,inactive,inactive,inactive,inactive,inactive,-0.418,5.56,-6.92,inactive
C=CCCl,> 92,> 92 µM,> 92,> 92,> 92,> 92,inactive,inactive,inactive,inactive,inactive,inactive,inactive,inactive,inactive,inactive,-5.35,-2.66,2.61,inactive
